CCHF vOTU inh-1: CCHFV vOTU protease inhibitors, primary screen, biochemical, Pep-AMC substrate, fluorescence. inhibition, % at 11.5 µM. 370,000 tested, 0.55% active. AID 651958, 2012. Crimean-Congo hemorrhagic fever virus L polyprotein viral ovarian tumor (vOTU) protease …; note: 0% = vehicle wells with enzyme and 100% = no enzyme wells
RecA splice inh: Mtb RecA intein splicing inhibitors, primary screen, biochemical, fluorescence, HTS | AID 2221, 2009 | cell-free RecA intein splicing | 290,000 tested, 0.75% active | Protein RecA (Mycobacterium tuberculosis (strain ATCC 25618 / H37Rv)), P9WHJ3 | inhibition, % (no concentration beside the values); in the data active = inhibition above about 30%; inconclusive = no clear call, values can overlap the other calls;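 note: 0% = vehicle wells and 100% = reference inhibitor control wells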
Target sequence (P9WHJ3 whole entry, looked up, canonical isoform): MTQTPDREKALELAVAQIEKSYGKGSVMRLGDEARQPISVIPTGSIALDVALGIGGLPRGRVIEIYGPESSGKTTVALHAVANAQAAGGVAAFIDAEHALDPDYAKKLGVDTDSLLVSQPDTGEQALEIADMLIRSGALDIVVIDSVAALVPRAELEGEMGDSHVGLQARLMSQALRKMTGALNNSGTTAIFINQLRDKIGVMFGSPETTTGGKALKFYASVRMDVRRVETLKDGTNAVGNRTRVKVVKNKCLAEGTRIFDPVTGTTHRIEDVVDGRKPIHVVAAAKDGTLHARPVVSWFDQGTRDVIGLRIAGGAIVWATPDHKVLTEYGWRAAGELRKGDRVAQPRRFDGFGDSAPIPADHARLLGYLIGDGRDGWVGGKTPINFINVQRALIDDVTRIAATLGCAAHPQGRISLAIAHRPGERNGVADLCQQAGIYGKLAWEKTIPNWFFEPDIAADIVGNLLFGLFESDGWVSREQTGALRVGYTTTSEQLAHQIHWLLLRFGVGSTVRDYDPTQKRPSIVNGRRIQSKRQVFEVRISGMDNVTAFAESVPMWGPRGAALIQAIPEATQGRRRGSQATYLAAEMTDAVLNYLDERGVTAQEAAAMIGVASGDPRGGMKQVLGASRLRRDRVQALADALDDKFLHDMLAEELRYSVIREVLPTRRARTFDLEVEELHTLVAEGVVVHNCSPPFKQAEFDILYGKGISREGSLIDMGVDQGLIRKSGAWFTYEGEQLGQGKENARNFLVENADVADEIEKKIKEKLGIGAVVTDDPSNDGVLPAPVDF
UGM FP inh: M. tuberculosis UGM enzyme inhibitors, primary screen, biochemical, fluorescence polarization, single point. inhibition, % at 10 µM. purified UGM, fluorescence polarization probe displacement. 320,000 tested, 0.06% active. UDP-galactopyranose mutase (Mycobacterium tuberculosis (strain ATCC 25618 / H37Rv)), …; in the data active = inhibition above about 10%, passing the limit was not always enough; inconclusive = no clear call, values can overlap the other calls
Mtb betalactam: beta-lactam sensitization of Mtb H37Rv, H37Rv. M. tuberculosis H37Rv growth with meropenem, percent inhibition. inhibition, % at 25 µM. 330,000 tested, 0.27% active. AID 434955, 2010; call rule not given here;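 note: growth measured after seven days incubation then overnight dye step; 0% = bacteria only wells and 100% = bacteria with antibiotic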
Rv3671c protease: Rv3671c serine protease inhibitors, primary screen, biochemical, fluorescence polarization, M. tuberculosis H37Rv. AID 2606, 2010. P9WHR9. inhibition, % at 5.96 µM. 320,000 tested, 0.048% active; in the data active = inhibition above about 38%;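 note: extracellular domain of Rv3671c used as enzyme; 0% = enzyme with DMSO and 100% = no enzyme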
CCHF vOTU inh-2: CCHFV vOTU protease inhibitors, confirmation, biochemical, Pep-AMC substrate, fluorescence; shares compounds with CCHF vOTU inh-1; Recombinant CCHFV vOTU; inhibition, % at 11.5 µM; 1,900 tested, 17% active; AID 686976, 2013
Starred values were filed as active, the others as inactive; ? = inconclusive; · = no result shown. Compounds with a hit are over-represented: about 1.2% of the library has one in this group of screens. Cut-off read from the data, not from the text of the source, unless noted: active = inhibition above about 30%; inactive = the rest.

SMILES | CCHF vOTU inh-1 | RecA splice inh | UGM FP inh | Mtb betalactam | Rv3671c protease | CCHF vOTU inh-2
CCC(C)N(C(=O)Cn1nc(Cc2ccncc2)c2ccccc2c1=O)C(C)CC (stereo unspecified) | 0 | · | · | · | · | ·
COc1ccc(OCC(=O)Nc2ccc(S(=O)(=O)Nc3cc(C)on3)cc2)cc1 | 2 | 3 | · | 8 | -1 | ·
O=C(OC12CCCN(C1)/C(=C/c1cccc(Cl)c1)C2)c1cccc(F)c1 (stereo unspecified) | 10 | · | · | · | · | ·
CN(C1=C(N2CCCCC2)C(=O)c2ccccc2C1=O)c1ccccc1 | 41* | 25 | 0 | 7 | -29 | -3
O=C(Nc1c(-c2ccc3c(c2)OCO3)[nH][nH]c1=O)c1ccccc1 | 42* | · | · | · | · | -6
OC(c1ccccc1)(c1nc(-c2ccc3c(c2)OCO3)cs1)C(F)(F)F (stereo unspecified) | 14 | · | · | · | · | ·
O=C1CCC2(CCCCC2)N1CCCO | -1 | · | · | · | · | ·
O=[N+]([O-])c1cc([N+](=O)[O-])c2nonc2c1Nc1ccc(O)cc1 | 64* | -12 | 2 | -4 | -10 | -6
O=C1N=C(N2C=CC(=C3C=CNC=C3)C=C2)/C(=C/N=NC(=O)c2ccccc2)S1 | 41* | 0 | -4 | 3 | 10 | -4
CSCCC(NC(=O)CCC(=O)OC1CC[C@H]2[C@@H]3CC[C@H]4CC(=O)CC[C@]4(C)[C@H]3CC[C@]12C)C(=O)O (stereo partly specified) | 10 | -1 | 2 | ? | 1 | ·
COc1ccc(-c2cc(-c3nnc(SCC(=O)Nc4ccccc4-c4ccccc4)n3N)[nH]n2)cc1 | 2 | · | · | · | · | ·
O=C(CSc1nc2ccc(Cl)cc2[nH]1)NCc1ccco1 | -5 | 4 | 0 | -1 | -2 | ·
N#Cc1c(NC(=O)c2ccc(Br)o2)n(-c2ccccc2)c2nc3ccccc3nc12 | 30* | -36 | 5 | 6 | -178 | -39
CC(C)(C)c1ccc(C(=O)OCc2c(-c3ccccc3)ncc3ccccc23)cc1 | 30* | · | -1 | -10 | -13 | -13
CCC(=O)NC(c1cccs1)c1cc([N+](=O)[O-])c2cccnc2c1OC (stereo unspecified) | 124* | · | · | · | · | -8
Cc1ccc(NC2=C(Cl)C(=O)OC2OC(=O)c2ccc(C)cc2)cc1 (stereo unspecified) | 14 | 16 | 0 | 58 | 0 | ·
COC(=O)[C@H]1C[C@@]2(N3CCCCC3)c3ccccc3N(C(=O)OC(C)(C)C)[C@H]2N1C(=O)OC(C)(C)C | 11 | · | · | · | · | ·
CC(=O)c1cccc(NC(=O)C2(C)Cc3c(-c4cccc(C(F)(F)F)c4)ccnc3O2)c1 (stereo unspecified) | 33* | · | · | · | · | 5
CC(NS(=O)(=O)c1c(N)n(C)c(=O)n(C)c1=O)c1ccccc1 (stereo unspecified) | 30* | 1 | 2 | -10 | -5 | -15
C[C@@H]1CN([C@H](C)CO)C(=O)c2cc(Br)cnc2O[C@H]1CN(C)C(=O)c1ccccc1 | 34* | · | · | · | · | -19
Cc1cc(C(=O)N/N=C2\CC(=O)c3ccccc32)c(C)n1-c1ccccc1 | 30* | 12 | 2 | -4 | -18 | -5
Cc1cc(OCC(=O)NNC(=S)NC(=O)c2ccc(Br)o2)ccc1Cl | 36* | -1 | -1 | 1 | · | -14
Cc1cccc(Cn2c(N3CCN(C)CC3)nc3c2c(=O)[nH]c(=O)n3C)c1 | 4 | -1 | -1 | -3 | -12 | ·
COC(=O)c1cn(-c2ccc3c(c2)[C@@]2(CC(=O)N(C)C2c2ccccc2)C(=O)N3CC(C)C)nn1 (stereo partly specified) | -4 | · | · | · | · | ·
CCN1CCN(C2=C(NS(=O)(=O)c3ccc(NC(C)=O)cc3)C(=O)c3ccccc3C2=O)CC1 | 58* | 2 | 0 | 3 | -32 | 22
SMILES | CCHF vOTU inh-1 | RecA splice inh | UGM FP inh | Mtb betalactam | Rv3671c protease | CCHF vOTU inh-2
COc1ccccc1/C=N/NC(=O)c1ccc(=O)n(C)c1 | 31* | -4 | 2 | 2 | -14 | -5
COc1ccc(S(=O)(=O)n2nc(OC(=O)c3ccc(C)cc3)cc2N)cc1 | 35* | 7 | 0 | -2 | 8 | -7
COC(=O)[C@]12CCCCC=C1N(Cc1ccc(Cl)cc1Cl)C(=O)[C@H](CC(=O)NCCCCc1ccccc1)C2 | 33* | · | · | · | · | -14
COc1ccc(N=NC2=C(O)CC(C)(C)CC2=O)cc1 | 32* | -1 | 1 | 0 | 6 | 4
COC(=O)[C@@H](C)NC(=O)C(Cc1ccc2c(c1)OCO2)NC(C)=O (stereo partly specified) | -3 | · | · | · | · | ·
Cc1ccc(COC[C@H](CC(C)C)N2CCN(C(=O)c3cccc(C(F)(F)F)c3)CCC2=O)cc1 | 26 | · | · | · | · | ·
COC(=O)C[C@H]1CC[C@H]2[C@H](COc3ccc(NS(=O)(=O)c4cccc(OC)c4)cc3C(=O)N2C)O1 | -6 | · | · | · | · | ·
NC(=S)N=Nc1c(O)cc(O)c2[nH]c(=O)ccc12 | 87* | · | · | · | · | 90*
CN1[C@@H](Cc2ccccc2)COc2cc(N3CCCC3)ccc2S1(=O)=O | -2 | · | · | · | · | ·
CC(=O)Nc1cc(-c2ccccc2N(C)C)cn2c(-c3cccc(C(F)(F)F)c3)cnc12 | 34* | · | · | · | · | -2
CC1(C(=O)NS(=O)(=O)C2CC2)CCCN(C(=O)c2ccccc2C(F)(F)F)C1 (stereo unspecified) | -12 | · | · | · | · | ·
C[C@H](CO)N1C[C@H](C)[C@@H](CN(C)C(=O)NC2CCCC2)Oc2cc(Br)ccc2S1(=O)=O | 30* | · | · | · | · | -10
COc1cccc(/C=N/Nc2nnc(C)n2N)c1OCc1ccccc1Cl | 75* | 2 | 3 | -6 | -37 | -7
CCCCCCC[C@@H](C/C=C/CCC(=O)N(C)C/C(=C/Cl)C/C(=C\C(=O)N1C[C@H](O)CC1=O)OC)OC | 31* | · | · | -7 | -1 | 13
CCCCCn1nnnc1C1(C)Cn2nccc2C(=O)N1Cc1ccco1 (stereo unspecified) | -7 | · | · | · | · | ·
CC(=O)NC1=C(N(C)C2CCS(=O)(=O)C2)C(=O)c2ccccc2C1=O (stereo unspecified) | 61* | 26 | -4 | -1 | -52 | 71*
CNc1ccc2oc(C[C@H]3O[C@@]4(CC[C@H]3C)O[C@H]([C@H](C)C(=O)c3ccc[nH]3)[C@H](C)C[C@H]4C)nc2c1C(=O)O | 54* | -39 | -2 | 97 | -123 | -36
COc1ccc(-c2nnc(SCC(=O)Nc3ccc(S(=O)(=O)Nc4cc(C)nc(C)n4)cc3)n2-c2ccc(OC)cc2)cc1 | 16 | · | · | · | · | ·
Nc1ncc(Br)cc1S(=O)(=O)Nc1cc(C(F)(F)F)cc(C(F)(F)F)c1 | 32* | 4 | 2 | 0 | -22 | 13
CCc1nnc(N/N=C/c2ccccc2F)n1N | 77* | -1 | -1 | 17 | -84 | -4
CC1(C)OC(=O)C(=NNc2ccccc2)C(=O)O1 | 22 | 2 | -1 | 2 | 9 | ·
CN1CCc2c(sc3c2c(=O)n(-c2ccccc2)c2nnc(SCc4ccccc4)n32)C1 | 31* | 2 | 1 | 10 | -1 | -7
C#CCOCCOCCOCCNc1nc(N2CCN(C(=O)CCCCCCCCCCNC(=O)[C@H](CCCCN)n3cc(CCO)nn3)CC2)nc(N2CCN(C(=O)CCCCCCCCCCNC(=O)[C@H](CCCN=C(N)N)n3cc(C[C@@H](C)CC)nn3)CC2)n1 | · | · | 2 | 99 | -20 | ·
COC(=O)C1CN(Cc2ccccc2)CCS(=O)(=O)N1Cc1ccc(Cl)cc1 (stereo unspecified) | -2 | · | · | · | · | ·

Source: PubChem BioAssay (several laboratories)
